# Cruzain inh noDet – cruzain (T. cruzi) inhibition without detergent | P25779 | purified cruzain, Z-FR-AMC fluorescence, no detergent | Potency, µM, most hits filed as inhibitors | 2.3% of 200,000 active; also: nearly all actives have a fitted effect of over 40% in size
# Target sequence (P25779 123-467 limits assumed): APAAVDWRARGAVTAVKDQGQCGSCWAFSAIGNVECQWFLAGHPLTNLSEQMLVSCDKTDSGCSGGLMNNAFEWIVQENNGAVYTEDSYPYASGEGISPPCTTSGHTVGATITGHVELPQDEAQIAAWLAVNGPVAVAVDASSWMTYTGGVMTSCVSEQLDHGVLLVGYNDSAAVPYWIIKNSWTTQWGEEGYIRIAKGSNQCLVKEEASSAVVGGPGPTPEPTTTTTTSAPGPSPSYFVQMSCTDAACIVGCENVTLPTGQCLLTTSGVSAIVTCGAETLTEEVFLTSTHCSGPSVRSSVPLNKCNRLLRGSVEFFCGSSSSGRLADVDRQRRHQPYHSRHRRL
#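 Detergent-free condition (0.00005% Triton X-100) in acetate buffer pH 5.5 with DTT. 1.5 nM enzyme and compound were pre-mixed 15 min, then 2 uM Z-FR-AMC substrate added; reaction progress from fluorescence change between first and third reads (60 s).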
# Cruzain Triton – inhibitors of Trypanosoma cruzi cruzain with detergent; purified cruzain, Z-FR-AMC fluorescence, 0.01% Triton; Potency, µM, most hits filed as inhibitors; 0.43% of 200,000 active; also: nearly all actives have a fitted effect of over 40% in size
#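 Compounds were screened in titration against cruzain (1.5 nM) with 0.01% Triton X-100 to counter colloidal aggregation. Activity was the AMC fluorescence increase over 60 s after adding 2 uM Z-FR-AMC at pH 5.5.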
# Hits are given with their value; – = inactive; ? = inconclusive; ! = a repeat was not active. Rows were chosen to be rich in hits. Some 2.6% of all compounds tested hit in one or more screens of this group. Calls follow the shape of the dose curve; as a rule, active = well fitted curve in the direction sought with a large enough effect; inconclusive = small, poorly fitted or top-dose-only effect, or another doubt; inactive = no such curve, though single readings can be large; an effect the other way counts as inactive or inconclusive.
SMILES,Cruzain inh noDet,Cruzain Triton
COc1c(Cl)cc(Cl)cc1/C=C/C(=O)c1ccc(NC(=O)c2cccs2)cc1,31.6µM,–
N#Cc1c(-c2ccccc2)cc(-c2ccccc2)nc1SCC(O)CS(=O)(=O)Cc1ccccc1 (stereo not given),20µM,–
CCOC(=O)Nc1ccc(=O)n(Cc2c(Cl)cccc2Cl)c1,–,–
COc1ccc(-n2c(=O)c(-c3ccccc3)nc3cnc(N4CCN(C)CC4)nc32)cc1,–,–
CCN1CCN(c2cc(C)c3cc(NC(=O)/C=C/c4ccc(OCCC(C)C)cc4)ccc3n2)CC1,–,–
Clc1cc(Cl)cc(Cl)c1,–,–
COc1ccc(CN(C(=O)Nc2cccc(Cl)c2)c2ccccn2)cc1OC,?,–
Cc1cccc(-n2c(=O)c3c(c4cc(C)ccc4n3C)n(C)c2=O)c1,–,–
CC(=O)N1CCN(c2ccc(NC(=O)c3ccc(N4CCCC4)c([N+](=O)[O-])c3)cc2Cl)CC1,–,–
CCc1ccccc1NC(=O)c1ccc2c(c1)N(Cc1cc(C)ccc1C)C(=O)c1ccccc1S2(=O)=O,16µM,–
Cc1nn(-c2ccccc2)c(N2CCCC2)c1/C=N/NC(=S)Nc1ccccc1C(F)(F)F,?,–
Cc1ccc(-n2c(=O)cc(N3CCN(c4ccccc4Cl)CC3)[nH]c2=O)cc1,–,–
CC(NC(=O)NC1CCCCC1)C(c1cccs1)N1CCOCC1 (stereo not given),–,–
COc1ccc(C(=O)N2CCC(c3nc(-c4ccc(S(=O)(=O)N5CCCC5)cc4)no3)CC2)cc1,?,–
Cc1ccc(NC(=S)NC(NC(=O)C(C)(C)C)C(Cl)(Cl)Cl)c(C)c1 (stereo not given),–,–
COC(=O)c1cc(OC)c(OC)cc1N,–,–
COc1ccc(OC)c(Nc2nc(-c3sc(N)nc3C)cs2)c1,25µM,?
O=C(Cn1c(=O)n(Cc2ccc(C(=O)NCc3ccccc3Cl)cc2)c(=O)c2ccccc21)Nc1ccc(F)c(Cl)c1,7.9µM,–
S=C(NCc1ccc2c(c1)OCO2)Nc1ccc(-c2nc3ccccc3[nH]2)cc1,20µM,–
COc1ccc(-c2[nH]c(-c3ccc(F)cc3)nc2SCC(=O)Nc2ccc(OC)c(OC)c2)cc1,–,–
CCCc1cc(=O)oc2c(CN3CCCC3)c(O)ccc12,?,25µM
CN(C)S(=O)(=O)c1ccc(N2CCCC2)c(C(=O)Nc2nc(-c3ccc(F)c(F)c3)cs2)c1,–,–
O=C(CSc1nc2ccccc2s1)NCCOc1ccccc1,–,–
CCOc1ccccc1C(=O)Oc1c(S(=O)(=O)c2ccc(C)cc2)c(C)nn1-c1ccccc1,–,–
CCN1c2ccccc2-c2nc(SCC(=O)Nc3cc(C)c(Cl)cc3OC)ncc2S1(=O)=O,25.1µM,–
SMILES,Cruzain inh noDet,Cruzain Triton
O=C(NCCc1ccc(Cl)cc1)c1ccc2c(c1)N(Cc1ccccc1F)C(=O)c1ccccc1S2(=O)=O,?,–
CN(C)c1ccc(-c2cncnc2-n2ccnc2)cc1,–,–
Nc1ccc(N=Nc2ccccc2)c(N)n1,20µM!,–
CC1CCN(S(=O)(=O)c2ccc(NC(=O)Cc3cccs3)cc2)CC1,–,–
Cc1ccccc1NC(=O)c1c(C)oc2ccc(O)c(CN3CCC(C)CC3)c12,–,–
Cc1cc(C(=O)CSc2nnc(-c3cccs3)o2)c(C)n1-c1ccccc1,25µM,–
Cc1cccc(OCCn2c(CCCO)nc3ccccc32)c1,–,–
Cc1ccc(-c2nnn(CC(=O)N3c4ccccc4CCc4ccccc43)n2)cc1,?,–
CN1CCc2nc(N)nc(-c3nc(N)nc4c3CN(C)CC4)c2C1,–,–
COc1cc2c(cc1OC)-c1cc(N3CCCCCC3)nc(=O)n1CC2,12.6µM,–
Cc1cc(C2(c3cc(C)c(O)cc3C)OS(=O)(=O)c3ccccc32)c(C)cc1O,–,–
CCC(=O)NCC(=O)OCC(=O)c1ccccc1,–,–
COc1ccc(-n2ccn(CC(=O)NCCc3ccccc3)c(=O)c2=O)cc1OC,–,–
COc1cccc(/C=C/c2nc(C#N)c(NCCc3ccccc3)o2)c1,–,–
Nc1nc(Nc2ccc(Cl)cc2)nc2ccccc12,10µM,28µM
O=C(CCCN1C(=O)/C(=C/c2ccccc2Cl)SC1=S)Nc1ccccn1,?,–
Cc1cc(C)c(Cn2c3ccccc3c3cnn(CC(=O)NC4CCC(C)CC4)c(=O)c32)c(C)c1 (stereo not given),2µM,–
O=C(CSc1nc2ccsc2c(=O)n1Cc1ccccc1F)NCc1ccccc1Cl,–,–
COc1ccc(-c2ccc3c(N)c(C(=O)NCc4ccc(C)cc4)sc3n2)cc1,16µM,13µM
CCn1c(CC(=O)Nc2ccc(C)c(Cl)c2)nnc1SCc1ccc(Cl)c(Cl)c1,12.6µM,–
CC(=O)Nc1c(C)nn(-c2ccccc2)c1N1CCC(C(=O)NCc2ccccc2Cl)CC1,–,28.2µM
Cc1cc(=O)n2[nH]c(N)c(N=Nc3ccccc3)c2n1,–,–
CCN(CC)S(=O)(=O)c1ccc2nc(NC(=O)c3cccnc3)sc2c1,–,–
c1ccc(N2CCN(c3nc4ccccc4n4nnnc34)CC2)cc1,25µM,–
COc1ccc(C(CNC(=O)COc2ccc(Cl)c(C)c2)N2CCOCC2)cc1 (stereo not given),–,–
SMILES,Cruzain inh noDet,Cruzain Triton
COc1ccc2nc(N/C(N)=N/C(=S)Nc3ccc(C)c(C)c3)nc(C)c2c1,13µM,–
COc1ccc(N2CCN(C(CNC(=O)C(=O)NCc3ccc(F)cc3)c3cccnc3)CC2)cc1 (stereo not given),–,–
Cc1cc(N/C=C/C(=O)c2ccc(Br)cc2)no1,?,–
O=C(NCCC1=CCCCC1)c1ccc2c(c1)N(Cc1cccc(Cl)c1)C(=O)c1ccccc1S2(=O)=O,?,–
NC(N)=NC[C@H](N)C(=O)O,–,–
COc1ccc(OCC(O)CN2CCC(CN3C(=O)c4cccc5cccc(c45)C3=O)CC2)cc1 (stereo not given),–,–
CCOC(=O)/C=c1\s/c(=C\c2ccc(-c3ccccc3)cc2)c(=O)n1CC(=O)NCc1ccc2c(c1)OCO2,2.5µM,–
COc1ccc(Oc2ncc3nc(-c4ccccc4)c(=O)n(Cc4cccs4)c3n2)cc1,25µM,–
CCOc1ccc(-n2c(-c3ccc(Br)cc3)cc3c2CC(C)(C)CC3=O)cc1,–,–
N#Cc1sc2nc(-c3ccccc3)cc(-c3ccco3)c2c1N,–,–
CC(C)Cc1ccc(C(C)C(=O)OCC(=O)c2c[nH]c3ccccc23)cc1 (stereo not given),–,–
CCN1CCCC1Cn1cnc2c([nH]c3ccc(C)cc32)c1=O (stereo not given),–,–
COc1ccc(NC(=O)C2CCN(S(=O)(=O)c3c(C)noc3/C=C/c3cccs3)CC2)cc1Cl,10µM,–
COc1ccc(C(=O)Nc2ccc(NC(=O)c3cccs3)cc2)cc1Cl,7.94µM,–
COc1ccc(C(=O)N/N=C/c2ccc(OC(=O)c3cccs3)cc2)cc1,?,–
